# This is a sample that favours compounds with a hit; in the whole collection about 2.5% have one here.
# ANO1 activ: activators or potentiators of mouse TMEM16A chloride channel; Q8BHY3; HEK293 TMEM16A/YFP-H148Q/I152L, iodide quench fluorescence; stronger effect = lower value; B-score at 10 µM; 340,000 compounds, 0.3% hits; AID 623877;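 active means fluorescence-ratio B-score plate-corrected deviation score at least 3 library SD below zero, with starting fluorescence score within 5 deviations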;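 further: channel opened by trigger with iodide after compound preincubation; score built on the fluorescence ratio of max minus min over baseline; more negative score means more quench and so TMEM16A activation or potentiation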
# PKA-R1A activ: activates the PKA-R1A holoenzyme complex | 340,000 compounds, 0.083% hits | PKA-R1A dissociation, Cy5-IP20 fluorescence polarization; scaled: DMSO 0%, 113 µM cGMP 100% | activation, % at 11.4 µM | P00514+P68181;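 active means percent activation above the mean of all tested compounds plus 3 SD, cut at about 19% in these data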;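 further: higher means more PKAc released from R1A so a rise in polarization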
# CHT inh: inhibitors of human choline transporter CHT; CHT-expressing cells, membrane potential dye, choline response; stronger effect = lower value; B-score at 10 µM; 310,000 compounds, 0.86% hits; Q9GZV3;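 active means B-score over 3 SD under the library average, and starting fluorescence ratio not unusually high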;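 further: choline stimulus applied at its EC90 after an EC20 pre-addition; B-score computed on integrated fluorescence ratio after choline addition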
# Target sequence (Q9GZV3 whole entry, looked up): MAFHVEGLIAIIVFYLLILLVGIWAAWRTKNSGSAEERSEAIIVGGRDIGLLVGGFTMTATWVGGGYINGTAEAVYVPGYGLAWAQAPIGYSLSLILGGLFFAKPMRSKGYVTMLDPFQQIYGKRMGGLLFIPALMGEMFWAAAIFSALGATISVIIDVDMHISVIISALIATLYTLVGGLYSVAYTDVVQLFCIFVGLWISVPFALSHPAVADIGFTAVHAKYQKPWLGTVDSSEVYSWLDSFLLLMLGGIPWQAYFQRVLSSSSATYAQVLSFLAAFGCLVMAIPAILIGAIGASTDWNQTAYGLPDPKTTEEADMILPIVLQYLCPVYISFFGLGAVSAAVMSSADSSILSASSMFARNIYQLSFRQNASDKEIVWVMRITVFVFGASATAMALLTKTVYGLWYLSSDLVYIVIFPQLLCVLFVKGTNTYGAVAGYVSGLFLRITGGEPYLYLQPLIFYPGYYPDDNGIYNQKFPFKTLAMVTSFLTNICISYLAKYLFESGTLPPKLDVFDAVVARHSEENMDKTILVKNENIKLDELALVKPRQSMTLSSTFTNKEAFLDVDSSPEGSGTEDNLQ
# PKA-R2B activ: activates the human PKA-R2B holoenzyme complex. PKA-R2B holoenzyme dissociation, Cy5-IP20 fluorescence polarization; R2B truncated from residue 108, S112A mutant; 0% DMSO only, 100% 113 µM cGMP. activation, % at 11.4 µM. 340,000 compounds, 0.079% hits. AID 504700;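 active means activation above a cutoff set at the mean over all compounds plus 3 SD, cut at about 18% in these data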;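 further: higher means more holoenzyme dissociation and a rise in polarization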
# CHT allo act: allosterically activates the human high affinity choline transporter; Q9GZV3; CHT-expressing cells, membrane potential dye, choline EC20; stronger effect = higher value; LV-AA mutant CHT in HEK293 cells; B-score at 10 µM; 310,000 compounds, 0.49% hits;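 active means initial fluorescence not abnormally high and integrated response B-score, plate-corrected, over 3 SD above library mean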
# ANO1 block: blocks the mouse calcium-activated chloride channel TMEM16A; 310,000 compounds, 1.2% hits; Q8BHY3; AID 588511; normalized B-score (activity score, 25-100; higher = stronger inhibition) at 10 µM; HEK293 TMEM16A/YFP iodide influx fluorescence, ionomycin;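 active means ratio plate-corrected score three or more library SD toward inhibition, starting fluorescence score within five deviations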;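 further: score derived from kinetic fluorescence span divided by baseline fluorescence per well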
# R1A FP artifact: FP assay interference, PKA-R1A counter-screen; shares compounds with PKA-R1A activ; Cy5-IP20 peptide alone, fluorescence polarization artifact counterscreen; activation, % at 11.4 µM; 280 compounds, 7% hits; AID 504799;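 active means mean activation over triplicate runs exceeds the adjusted cutoff derived for the parent primary screen, cut at about 19% in these data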;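 further: no PKA protein present so any polarization rise reflects compound interference; higher means stronger polarization artifact and likely false positive in parent screen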
# PKA-R1A act conf: confirmation of PKA-R1A complex activators; shares compounds with PKA-R1A activ; Cy5-IP20 fluorescence polarization, PKA-R1A holoenzyme dissociation; activation, % at 11.4 µM; 280 compounds, 9% hits; AID 504800;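 active means mean activation over replicate wells exceeds the adjusted hit threshold taken from the earlier primary screen, cut at about 20% in these data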
# A number is an active result; . = inactive; / = no result given.
SMILES,ANO1 activ,PKA-R1A activ,CHT inh,PKA-R2B activ,CHT allo act,ANO1 block,R1A FP artifact,PKA-R1A act conf
Cc1nn(-c2ccccc2)c2nc(N)c(C#N)c(-c3ccc(C(C)(C)C)cc3)c12,.,.,.,.,.,.,/,/
Cc1cc(NC(=O)CSCC(=O)OCC(=O)Nc2cc(C)c(C)cc2[N+](=O)[O-])no1,.,20,.,.,.,.,.,.
CCCS(=O)(=O)c1ccc(COC(=O)c2ccc(NC(C)=O)cc2)cc1,.,22,.,.,.,.,.,.
Cc1ccc(S(=O)(=O)Nc2cccc(C(=O)NCC3CCCO3)c2)cc1F (configuration not stated),.,.,.,.,.,.,/,/
CC1CCC2(CC1)NC(=S)N(c1ccccc1)N2 (configuration not stated),.,19,.,.,.,.,.,.
CCOC(=O)C1=NNC(C(=O)c2ccc(OC)cc2)C1c1ccccc1 (configuration not stated),.,20,.,.,.,.,.,.
C/C(=N/NC(=O)c1cccs1)c1ccc(NC(=O)COc2ccc(Cl)cc2)cc1,.,19,.,.,.,.,.,.
Cc1ccc(S(=O)(=O)NN=Cc2ccco2)cc1,/,22,/,.,/,/,.,.
COc1ccccc1-c1cc(C(=O)Nc2cccnc2)no1,.,19,.,.,11,.,.,.
O=C1C=C(O)CC(c2ccc(Cl)c(Cl)c2)C1 (configuration not stated),.,.,.,.,.,.,/,/
CC1CCC2(CC1)NC(=S)N(C(C)(C)C)N2 (configuration not stated),.,/,.,/,.,.,/,/
COC(=O)C1(C)Nc2ccccc2C(=O)N1c1ccccc1OC (configuration not stated),.,23,.,.,.,.,.,.
O=C(CSc1nnc(Cc2ccccc2)o1)Nc1ccccc1,.,.,.,.,.,.,/,/
CN(C)CCNC(=O)c1c(CSc2ccc(Cl)cc2)noc1C(=O)NCc1ccccc1,.,20,.,.,.,.,.,.
CC(C)(C)OC(=O)NC1CCN(S(=O)(=O)c2ccc3c(c2)OCCO3)CC1,.,.,.,.,.,.,/,/
COc1ccc(N2C(=O)CSC2c2ccc([N+](=O)[O-])cc2)cc1 (configuration not stated),.,20,.,.,.,.,.,.
Cc1cc(C)c2c(CC(=O)NNC(=O)c3ccccc3)coc2c1,.,27,.,.,.,.,.,.
O=C(Nc1ccc(-c2nc3ccccc3[nH]2)cc1)C1CCCN(Cc2ccn[nH]2)C1 (configuration not stated),/,.,/,.,/,/,/,/
COc1ccc(CN(C)CC(=O)NC(=O)NCc2ccccc2)cc1OC,.,21,.,.,.,.,.,.
CC1CCCN(C(=O)c2cc3ccccc3cc2O)C1 (configuration not stated),.,.,.,.,.,.,/,/
CSCC[C@H](NC(=O)c1nn(C)c(=O)c2ccccc12)c1nc2ccccc2[nH]1,.,20,.,.,.,.,.,.
COC(=O)Cc1c(C)c2ccc(OCC(=O)N3CCCC(C)C3)c(C)c2oc1=O (configuration not stated),.,.,.,.,.,.,/,/
CCCCN(C(=O)/C=C/c1ccc(OC)cc1)C1CCS(=O)(=O)C1 (configuration not stated),.,.,.,.,.,.,/,/
CCOC(=O)Cc1csc(NC(=O)C(NC(=O)C2CCCCC2)C(C)C)n1 (configuration not stated),.,.,.,.,.,.,/,/
CN(C)CCCN(C(=O)c1ccco1)c1nc2c(F)cc(F)cc2s1,.,.,.,.,.,.,/,/
COc1ccc(S(=O)(=O)N2CCC(C(=O)NCC3CC3)CC2)cc1,.,.,.,.,.,.,/,/
CC(OC(=O)c1ccc(S(=O)(=O)N2CCCCC2)cc1)C(=O)Nc1ccc(C(N)=O)cc1 (configuration not stated),.,.,/,.,/,/,/,/
CN(C)C(=O)C(CCN1CCC(O)(c2ccc(Cl)cc2)CC1)(c1ccccc1)c1ccccc1,.,.,.,.,.,.,/,/
